Each structure is given as a SMILES string. Results filed as inconclusive are left out. A number with no mark means an inactive call. Activity calls are given as the source filed them. Calls come from the whole dose curve; as a rule, active = well fitted curve in the direction sought with a large enough effect; inconclusive = small, poorly fitted or top-dose-only effect, or another doubt; inactive = no such curve, though single readings can be large; an effect the other way counts as inactive or inconclusive. Numbered stars: 1 amine (or outer) side, 2 acyl side, 3 side chain; on linkers, the order of the positions; unused ones are H or OH. Square brackets hold non-standard residues; d marks the D form. Peptide text beside a SMILES is read from it. X3 = CC(CC(O[*:1])C(=O)[*:2])C(=O)O; NMeV = CN[CH](C(=O)O)C(C)C; NMeA = CN[CH](C)C(=O)O; βAla = NCCC(=O)O

Among the data in PubChem BioAssay (NCATS) are activation, Potency and activity change, negative = inhibition values, retold here.

The target of assay [1] is Cellular tumor antigen p53 (Homo sapiens) (UniProt P04637). The experiment in a line: Primary qHTS for small molecule compounds that upregulate eGFP-tagged delta133p53alpha (in N-terminal) cells. (AID 2060322).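 For activation: series mostly up to about 56 µM; 0% = DMSO vehicle and 100% = reference activator.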 Note: nearly all actives have a fitted effect of over 75% in size. Note: potency is the fitted concentration of half-maximal effect. The conditions noted are these: NCI-H358 eGFP-delta133p53alpha fluorescence, 24 h; activation: stronger effect = higher value. A digest of the protocol: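 NCI-H358 cells pre-induced 24 h with 10 ng/ml doxycycline to express N-terminal eGFP-delta133p53alpha, then dosed 24 h at 37C without doxycycline; fixed, Hoechst-stained, GFP intensity by laser scanning cytometry, normalized to DMSO (0%) and 57.5 uM 5-azacytidine (100%).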
Chain of Cellular tumor antigen p53 (Homo sapiens) (P04637 whole entry, looked up): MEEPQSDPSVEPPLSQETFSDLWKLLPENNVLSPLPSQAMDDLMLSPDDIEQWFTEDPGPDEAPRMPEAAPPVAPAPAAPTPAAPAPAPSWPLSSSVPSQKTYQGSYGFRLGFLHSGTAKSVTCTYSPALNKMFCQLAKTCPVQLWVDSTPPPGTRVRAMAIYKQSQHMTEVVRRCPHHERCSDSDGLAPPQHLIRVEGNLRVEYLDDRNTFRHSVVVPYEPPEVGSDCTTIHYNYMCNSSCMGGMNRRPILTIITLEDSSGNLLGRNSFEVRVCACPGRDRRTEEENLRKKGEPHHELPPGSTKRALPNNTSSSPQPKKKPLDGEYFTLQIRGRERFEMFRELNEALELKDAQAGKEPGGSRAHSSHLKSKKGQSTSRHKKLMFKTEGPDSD
(In general: In qHTS, concentration-response curves come from the screen itself.)

Assay [2] has as its target Aldehyde dehydrogenase, mitochondrial (Homo sapiens) (UniProt P05091). Kind of assay: qHTS for Inhibitors of the Aldehyde Dehydrogenase Family (ALDH2) Primary screen (AID 2061308).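 Note: plate controls were vehicle for no effect and reference inhibitor for full effect; nearly all actives have a fitted effect of over 55% in size.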
Assay [3] concerns the target Retinaldehyde dehydrogenase 3 (Homo sapiens) (UniProt P47895). Kind of assay: qHTS for Inhibitors of the Aldehyde Dehydrogenase Family (ALDH1A3) Primary screen (AID 2061315).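 Note: plate controls were DMSO vehicle for no effect and reference inhibitor for full effect.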

Regarding `CC1CCCCCC(=O)c2c(O)cc(O)cc2CC(=O)O1` (centres undefined), the activation in assay [1] is -18.3%. For the same compound, the Potency entry in assay [2] and in assay [3] was “inactive” each time.

Regarding `CC(=O)O[C@H]1CN2CCC1CC2`, in assay [1], the activation was 5%. The Potency entry in assay [2] and in assay [3] was “inactive” each time.

Take `C/C=C(\C)C(=O)OC1C2C3(C)CCC(OC4CC(OC)C(OC5OC(C)C(O)C(OC)C5O)C(C)O4)CC3CCC23OC32CCC(C(C)=O)C2(C)C1OC(=O)/C(C)=C/C` (centres undefined): the activation in assay [1] was 12.5%. Besides, the Potency result in assay [2] and in assay [3] was “inactive” throughout.

Consider `CCC1CN2CCc3cc(OC)c(OC)cc3C2CC1CC1=NCCc2cc(O)c(OC)cc21` (centres undefined), for which the activation in assay [1] is 23.2%. For the same compound, the Potency entry in assay [2] and in assay [3] was “inactive” each time.

With `C[N@@+]1(CC2CC2)CC[C@]23c4c5ccc(O)c4O[C@H]2C(=O)CC[C@@]3(O)[C@H]1C5`, the activation in assay [1] is -5.67%. Further, the Potency entry in assay [2] and in assay [3] was “inactive” in each case.

Turning to `COC(=O)C1=COC(C)C2CN3CCC4(C(=O)Nc5ccccc54)C3CC12` (centres undefined), the activation in assay [1] is 11.5%. Further, the Potency result in assay [2] and in assay [3] was “inactive” throughout.

Take `CCC1=CC2CN3CCc4c([nH]c5ccccc45)[C@@](C(=O)OC)(C2)[C@@H]13`: the activation in assay [1] was 6.11%. Besides, the Potency entry in assay [2] and in assay [3] was “inactive” in each case.

On to `C[C@]12CC[C@H](O[C@@H]3O[C@H](CO)[C@@H](O)[C@H](O)[C@H]3O)CC1=CC[C@@H]1C2CC[C@]2(C)[C@@H](C3=CC(=O)OC3)CC[C@]12O` (some centres undefined), for which the activation in assay [1] is 0.763%. For the same compound, the Potency result in assay [2] and in assay [3] was “inactive” throughout.

For `COc1ccsc1CNCC[C@@]1(c2ccccn2)CCOC2(CCCC2)C1`, the activation in assay [1] is -0.333%. In addition, the Potency entry in assay [2] and in assay [3] was “inactive” throughout.

With `C=CC(C)(O)CC/C=C(\C)C(=O)O[C@H]1[C@H](O)[C@@H](CO)O[C@@H](OC(=O)[C@]23CCC(C)(C)CC2C2=CCC4[C@@]5(C)CC[C@H](O[C@@H]6O[C@H](CO[C@@H]7OC[C@H](O)[C@H](O)[C@H]7O[C@@H]7OC[C@@H](O)[C@H](O)[C@H]7O)[C@@H](O)[C@H](O)[C@H]6O)C(C)(C)C5CC[C@@]4(C)[C@]2(C)CC3)[C@@H]1OC1OC(C)C(O[C@@H]2OC[C@@H](O)[C@H](O[C@@H]3OC[C@@H](O)[C@H](O)[C@H]3O)[C@H]2O)C(O)C1O` (some centres undefined), the activation in assay [1] was -6.87%. Moreover, the activity change, negative = inhibition in assay [2] was 12% [at 11.2 µM]; in assay [3], 3.26% [at 11.2 µM].

`C/C=C(\C)C(=O)OC1CC2C(C)(C)OC(=O)CC(OC(C)=O)C2(C)C2CC(OC(=O)C(C)C)C3(C)C(c4ccoc4)CC4OC43C12C` (centres undefined): in assay [1], the activation is -19.8%. Besides, the Potency result in assay [2] and in assay [3] was “inactive” in each case.

Take `C[C@@H]1C(=O)O[C@H]2[C@H](O)[C@@]34[C@@H]5OC(=O)[C@@]3(O[C@@H]3OC(=O)[C@@H](O)[C@@]34[C@H](C(C)(C)C)[C@H]5O)[C@@]12O`: the activation in assay [1] was 2.68%. For the same compound, the Potency result in assay [2] and in assay [3] was “inactive” in each case.

In the case of `CC(=O)O[C@@H]1[C@@H](O)[C@H]2O[C@@H]3C=C(C)[C@@H](O)C[C@]3(CO)[C@]1(C)[C@]21CO1`, the Potency in assay [1] was 1480 nM (active). Moreover, the Potency result in assay [2] and in assay [3] was “inactive” each time.

As for `CCC(C)C1NC(=O)C2CCCN2C(=O)C(CC(C)C(=O)O)OC(=O)CCNC(=O)C(C)N(C)C(=O)C(C(C)C)N(C)C1=O` (centres undefined) (cyclo([X3]PI[NMeV][NMeA][βAla]); configuration not given here), the activation in assay [1] is -10.7%. For the same compound, the Potency result in assay [2] and in assay [3] was “inactive” throughout.

Regarding `CCOC(=O)c1ccnc2cc(C(OCCN3CCCCC3)c3ccccc3Cl)sc12` (centres undefined), the activation in assay [1] was -5.67%. The Potency entry in assay [2] and in assay [3] was “inactive” in each case.

Regarding `Oc1ccc2c3c1O[C@H]1[C@H](N(CCCl)CCCl)CC[C@@]4(O)[C@@H](C2)N(CC2CC2)CC[C@]314`, the activation in assay [1] is -14.3%. Moreover, the activity change, negative = inhibition is -5.73% [at 11.2 µM] in assay [2] and -18.8% [at 11.2 µM] in assay [3].

Take `CO/C1=C\C(C)=C\[C@@H](C)[C@@H](O)[C@@H](C)C/C(C)=C/C=C/[C@H](OC)[C@@H]([C@@H](C)[C@@H](O)[C@H](C)[C@@]2(O)C[C@@H](O)[C@H](C)[C@@H](C(C)C)O2)OC1=O`: the activation in assay [1] was 13%. Moreover, the Potency result in assay [2] and in assay [3] was “inactive” each time.

As to `CC1C/C=C/C(O)C(O)CC/C=C/c2cc(O)cc(O)c2C(=O)O1` (centres undefined), the activation in assay [1] is -10.7%. In addition, the Potency entry in assay [2] and in assay [3] was “inactive” in each case.

Take `CCC(C)(C#N)O[C@@H]1O[C@H](CO)[C@@H](O)[C@H](O)[C@H]1O` (some centres undefined): the activation in assay [1] was 16.8%. Besides, the Potency entry in assay [2] and in assay [3] was “inactive” in each case.

On to `C=CCN1CCC2(C)c3cc(O)ccc3C[C@H]1[C@H]2C`, for which the activation in assay [1] is -5%. Also, the Potency result in assay [2] and in assay [3] was “inactive” throughout.

With `COc1cc(O)c2c(c1)/C=C/C[C@@H](O)[C@@H](O)C(=O)CCC[C@H](C)OC2=O`, the activation in assay [1] is -12.2%. Moreover, the Potency entry in assay [2] and in assay [3] was “inactive” throughout.

Take `COC(=O)C1(C)CCC(O)C2(C)c3c(O)cc(C(C)C)cc3C(O)C(OC(C)=O)C12` (centres undefined): the activation in assay [1] was -9.16%. Also, the Potency entry in assay [2] and in assay [3] was “inactive” in each case.

As for `CC[C@@H]1/C=C/C=C/C[C@H](C)C(O)[C@](C)(O)C(=O)[C@H](C)C(O)[C@H](C)C(=O)[C@H](C)[C@@H](O)[C@H](C)/C=C/C(=O)O[C@H]2[C@@H](C)[C@@H](CC1)O[C@]1(O[C@H](C[C@H](C)O)[C@H](C)CC1=O)[C@@H]2C` (some centres undefined), in assay [1], the activation was -12.2%. Also, the Potency entry in assay [2] and in assay [3] was “inactive” each time.
